Test results taken from PubChem BioAssay (EPA / NIEHS).
“And” between values parts separate entries of the source, which are not always exact repeats. Identical values can stand only once. Results filed as inconclusive are left out. The source made the active and inactive calls. How the source made its calls, unless noted: active means hit-call score of the fitted dose curve at least 0.9, where 1 is the maximum; inactive means score below 0.9.

Assays:
[1] = biological target: Glucocorticoid receptor (Homo sapiens) (UniProt P04150); assay: ATG_GR_TRANS: Attagene TRANS-FACTORIAL HepG2 Assay for human Glucocorticoid Receptor (GR) (AID 2282978; active means hit-call score of the fitted dose curve at least 0.9, where 1 is the maximum;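 further: activators score as hits since higher reporter transcript over DMSO is fitted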); settings: HepG2 Attagene TRANS GR reporter, mRNA transcription
Outline: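 Fluorescent capillary-electrophoresis quantitation of reporter mRNA is the readout, taken 24 h after dosing human HepG2 cells carrying transiently transfected GAL4-UAS reporter units activated by chimeric NR-GAL4 fusions; activity scored as induction over DMSO.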

[2] = biological target: Oxysterols receptor LXR-beta (Homo sapiens) (UniProt P55055); assay: ATG_LXRb_TRANS: Attagene TRANS-FACTORIAL HepG2 Assay for human Liver X Receptor beta (LXRb) (AID 2282981; active means hit-call score of the fitted dose curve at least 0.9, where 1 is the maximum); settings: HepG2 Attagene TRANS GAL4-LXRb reporter, mRNA
Outline: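 After 24 h chemical treatment of transfected HepG2 cells carrying exogenous NR-Gal4 chimeras, reporter mRNA was quantified by fluorescent RT-PCR and capillary electrophoresis; activity taken as increase over DMSO controls.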

[3] = biological target: Hepatocyte nuclear factor 4-alpha (Homo sapiens) (UniProt P41235); assay: ATG_HNF4a_TRANS: Attagene TRANS-FACTORIAL HepG2 Assay for human Hepatocyte Nuclear Factor 4 alpha (HNF4a) (AID 2282982; active means hit-call score of the fitted dose curve at least 0.9, where 1 is the maximum); settings: HepG2 HNF4a transactivation reporter, mRNA readout
Outline: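 Activity of an exogenous HNF4a–Gal4 fusion scored as induced GAL4-UAS reporter transcripts after 24 h chemical exposure of transfected human HepG2 cells. Read-out via RT-PCR with 6-FAM labelling and capillary electrophoresis; rise over DMSO baseline.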

[4] = ATG_M_06_TRANS: Attagene TRANS-FACTORIAL HepG2 Assay for M06 Transcription Factor (Internal Marker) (AID 2282983; active means hit-call score of the fitted dose curve at least 0.9, where 1 is the maximum); settings: HepG2 Attagene TRANS M06 internal marker reporter
Outline: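 Human liver HepG2 cells bearing transiently transfected chimeric NR-GAL4 reporter units were treated with chemicals for 24 h. Total RNA was reverse-transcribed, reporter sequences amplified and labelled, then quantified by capillary electrophoresis. Activity was fitted upward relative to DMSO.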

[5] = ATG_M_32_TRANS: Attagene TRANS-FACTORIAL HepG2 Assay for M32 Transcription Factor (Internal Marker) (AID 2282984; active means hit-call score of the fitted dose curve at least 0.9, where 1 is the maximum); settings: HepG2 Attagene TRANS M32 internal marker reporter
Outline: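 Internal background reporter in transfected HepG2: after 24 h chemical exposure, RNA reverse-transcribed, reporter cDNA amplified, fluorescently labelled and HpaI-cut, then sized by capillary electrophoresis. Gain of signal fitted against DMSO control.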

[6] = biological target: Transcriptional activator Myb (Homo sapiens) (UniProt P10242); assay: ATG_Myb_CIS: Attagene CIS-FACTORIAL HepG2 Assay for human Myeloblastosis (Myb) Proto-Oncogene Transcription Factor (AID 2282986); settings: HepG2 Attagene CIS-FACTORIAL Myb reporter transcription; actives raise or lower the signal
Outline: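 Reporter transcript levels, quantified by fluorescent RT-PCR and capillary electrophoresis, serve as the read-out. Transfected HepG2 cells carrying cis-promoter reporter units are dosed for 24 hours, and curves are fitted bidirectionally against DMSO controls.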

[7] = biological target: Nuclear respiratory factor 1 (Homo sapiens) (UniProt Q16656); assay: ATG_NRF1_CIS: Attagene CIS-FACTORIAL HepG2 Assay for human Nuclear Respiratory Factor 1 (NRF1) Orphan Gene (AID 2282987); settings: HepG2 NRF1 cis-element reporter, Attagene multiplex; actives raise or lower the signal
Outline: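 Multiplexed cis-reporter assay, HepG2 cells, 24 h treatment. Total RNA → oligo(dT) RT → PCR with reporter-specific primers → 6-FAM primer extension → HpaI cut → CE. Bidirectional fit vs DMSO.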

[8] = ATG_NFI_CIS: Attagene CIS-FACTORIAL HepG2 Assay for human Nuclear Factor I (NFI) (AID 2282989); settings: HepG2 cis-regulatory reporter, NFI response element transcription; actives raise or lower the signal
Outline: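 Cells: human liver HepG2, transiently transfected with promoter-regulated reporter transcription units. Exposure 24 h. Detection: fluorescent RT-PCR products separated by capillary electrophoresis, normalised to DMSO negative control.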

[9] = biological target: Myc proto-oncogene protein (Homo sapiens) (UniProt P01106); assay: ATG_Myc_CIS: Attagene CIS-FACTORIAL HepG2 Assay for human Myelocytomatosis (Myc) Proto-Oncogene Transcription Factor (AID 2282990); settings: HepG2, Attagene cis-reporter transcription factor activity; actives raise or lower the signal
Outline: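 HepG2, transient MRTU transfection (cis promoters, endogenous TFs); 24 h dosing; TriZol RNA → oligo(dT) RT → PCR → 6-FAM primer extension → HpaI cut → CE. Bidirectional fit vs DMSO.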

[10] = ATG_NRF2_ARE_CIS: Attagene CIS-FACTORIAL HepG2 Assay for human Nuclear Factor Erythroid 2 Related Factor 2 (NFR2) response to Antioxidant Response Elements (ARE) (AID 2282992); settings: HepG2 Attagene ARE/NRF2 reporter, transcription factor activity; actives raise or lower the signal;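 on AC50: reporter mRNA level measured by RT-PCR and capillary electrophoresis fluorescence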
Outline: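 Readout: reporter mRNA quantified by RT-PCR plus FAM-labelled primer extension, HpaI digestion and capillary electrophoresis, 24 h after dosing transfected HepG2 cells. Gain or loss of signal is fitted bidirectionally against DMSO baseline.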

[11] = ATG_Oct_MLP_CIS: Attagene CIS-FACTORIAL HepG2 Assay for human Octamer-Binding Transcription Factor (Oct) (AID 2282993); settings: HepG2 Attagene cis-factorial Oct reporter, mRNA; actives raise or lower the signal
Outline: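 HepG2, transient MRTU transfection, cis promoter elements; 24 h dosing; RT-PCR/CE fluorescence read-out of reporter mRNA; fit both directions vs DMSO.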

[12] = biological target: Cellular tumor antigen p53 (Homo sapiens) (UniProt P04637); assay: ATG_p53_CIS: Attagene CIS-FACTORIAL HepG2 Assay for human p53 Transcription Factor (AID 2282994); settings: HepG2 p53 cis-element reporter, Attagene mRNA; actives raise or lower the signal
Outline: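 Read-out: reporter mRNA by RT-PCR plus capillary electrophoresis with fluorescence detection. Human HepG2 liver cells carried transfected multi-reporter cis-element constructs, dosed 24 h. Gain or loss of signal fitted bidirectionally against DMSO control.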

[13] = biological target: Oxysterols receptor LXR-alpha (Homo sapiens) (UniProt Q13133); assay: ATG_LXRa_TRANS: Attagene TRANS-FACTORIAL HepG2 Assay for human Liver X Receptor alpha (LXRa) (AID 2282980; active means hit-call score of the fitted dose curve at least 0.9, where 1 is the maximum); settings: HepG2 Attagene TRANS reporter, LXRa transactivation
Outline: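 Transient HepG2 transfectants, 24 h dosing, RT-PCR/CE mRNA reporter quantitation; gain-of-signal vs DMSO.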

[14] = ATG_NF_kB_CIS: Attagene CIS-FACTORIAL HepG2 Assay for human Nuclear Factor Kappa B (NF-kB) (AID 2282991); settings: HepG2 Attagene cis-factorial NF-kB reporter mRNA; actives raise or lower the signal
Outline: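 Transient MRTU transfection of human HepG2 liver cells → 24 h chemical exposure → total RNA, oligo(dT) RT → PCR, 6-FAM primer extension, HpaI digest 2 h 37 C → CE fragment analysis. Bidirectional fitting, DMSO negative control.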

[15] = BSK_3C_TissueFactor: BioMAP Diversity Plus: 3C Assay for Tissue Factor Biomarker Activity (AID 2282997); settings: BioMAP 3C HUVEC, tissue factor biomarker readout; actives raise or lower the signal
Outline: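 Cells used were primary human umbilical vein endothelial cells. They were dosed with chemical, and after 24 h Tissue Factor was quantified by ELISA. Curves were fitted bidirectionally with DMSO as baseline.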

[16] = BSK_3C_uPAR: BioMAP Diversity Plus: 3C Assay for Urokinase-type plasminogen activator receptor (uPAR) Biomarker Activity (AID 2282998); settings: BioMAP 3C HUVEC, uPAR biomarker ELISA; actives raise or lower the signal
Outline: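 A multiplexed primary-cell system built on human umbilical vein endothelium was used, with chemical present for 24 h before reading. Cell-surface uPAR was detected by ELISA; signal change in either direction counted against DMSO.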

[17] = BSK_3C_VCAM1: BioMAP Diversity Plus: 3C Assay for Vascular cell adhesion molecule 1 (VCAM1) Biomarker Activity (AID 2282999); settings: BioMAP 3C HUVEC, VCAM1 ELISA, cytokine-stimulated; actives raise or lower the signal
Outline: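 Activity fitted in both directions relative to DMSO, with ELISA measurement of the surface marker on primary HUVEC (3C) at 24 h post-treatment; parallel SRB staining (0.1% SRB, TCA-fixed, 560 nm) flagged overt cytotoxicity.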

[18] = biological target: Nuclear receptor subfamily 4 group A member 2 (Homo sapiens) (UniProt P43354); assay: ATG_NURR1_TRANS: Attagene TRANS-FACTORIAL HepG2 Assay for human Nuclear Receptor Related Protein 1 (NURR1) (AID 2282985; active means hit-call score of the fitted dose curve at least 0.9, where 1 is the maximum); settings: HepG2 Attagene TRANS reporter, mRNA readout
Outline: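 Reporter transcript induction, measured by RT-PCR with fluorescent labelling, HpaI digestion and capillary electrophoresis, after 24 hr dosing of human HepG2 cells transiently expressing an exogenous NR-Gal4 fusion with GAL4-UAS-driven reporters; DMSO as baseline.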

Measured: AC50

Chain of Oxysterols receptor LXR-alpha (Homo sapiens) (Q13133 whole entry, looked up): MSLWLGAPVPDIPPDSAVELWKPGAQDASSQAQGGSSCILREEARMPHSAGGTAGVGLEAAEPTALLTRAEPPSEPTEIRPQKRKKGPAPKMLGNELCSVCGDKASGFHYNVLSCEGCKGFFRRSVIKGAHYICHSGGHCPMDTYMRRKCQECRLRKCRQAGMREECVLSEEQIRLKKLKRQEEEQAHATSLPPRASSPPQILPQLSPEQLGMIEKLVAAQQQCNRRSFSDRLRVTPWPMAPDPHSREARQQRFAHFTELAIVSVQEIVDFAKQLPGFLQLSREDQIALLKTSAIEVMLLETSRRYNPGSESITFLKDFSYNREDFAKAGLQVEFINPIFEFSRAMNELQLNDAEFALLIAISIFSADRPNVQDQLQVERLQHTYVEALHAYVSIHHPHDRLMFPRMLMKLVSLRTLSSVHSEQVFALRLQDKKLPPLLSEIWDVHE
Chain of Cellular tumor antigen p53 (Homo sapiens) (P04637 whole entry, looked up): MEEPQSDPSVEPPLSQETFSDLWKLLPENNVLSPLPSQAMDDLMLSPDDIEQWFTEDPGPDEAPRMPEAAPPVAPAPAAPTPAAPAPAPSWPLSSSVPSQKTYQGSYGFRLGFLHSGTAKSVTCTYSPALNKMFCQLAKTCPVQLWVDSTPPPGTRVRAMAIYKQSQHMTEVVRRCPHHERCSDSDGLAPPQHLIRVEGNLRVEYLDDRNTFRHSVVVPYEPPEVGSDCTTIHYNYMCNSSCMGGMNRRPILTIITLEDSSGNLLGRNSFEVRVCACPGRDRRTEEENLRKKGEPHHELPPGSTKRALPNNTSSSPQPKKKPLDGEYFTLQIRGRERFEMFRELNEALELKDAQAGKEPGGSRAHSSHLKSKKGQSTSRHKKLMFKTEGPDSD
Chain of Transcriptional activator Myb (Homo sapiens) (P10242 whole entry, looked up): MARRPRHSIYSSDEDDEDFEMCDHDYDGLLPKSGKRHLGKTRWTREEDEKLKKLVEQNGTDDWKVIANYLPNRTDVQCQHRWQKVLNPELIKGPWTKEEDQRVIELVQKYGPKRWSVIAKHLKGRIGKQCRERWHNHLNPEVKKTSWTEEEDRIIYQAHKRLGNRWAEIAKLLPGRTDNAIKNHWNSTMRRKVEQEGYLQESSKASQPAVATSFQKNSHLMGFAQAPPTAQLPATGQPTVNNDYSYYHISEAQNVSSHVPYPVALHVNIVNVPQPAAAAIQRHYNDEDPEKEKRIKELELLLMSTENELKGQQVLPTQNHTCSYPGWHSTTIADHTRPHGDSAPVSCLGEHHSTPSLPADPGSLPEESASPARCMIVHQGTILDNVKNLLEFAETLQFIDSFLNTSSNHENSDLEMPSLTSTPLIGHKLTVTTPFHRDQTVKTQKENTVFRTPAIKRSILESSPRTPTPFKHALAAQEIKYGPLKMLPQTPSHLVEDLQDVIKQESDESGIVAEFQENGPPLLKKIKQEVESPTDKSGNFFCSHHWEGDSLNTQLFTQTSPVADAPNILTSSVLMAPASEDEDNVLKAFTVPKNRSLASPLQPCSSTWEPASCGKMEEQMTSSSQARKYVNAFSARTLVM
Chain of Nuclear respiratory factor 1 (Homo sapiens) (Q16656 whole entry, looked up): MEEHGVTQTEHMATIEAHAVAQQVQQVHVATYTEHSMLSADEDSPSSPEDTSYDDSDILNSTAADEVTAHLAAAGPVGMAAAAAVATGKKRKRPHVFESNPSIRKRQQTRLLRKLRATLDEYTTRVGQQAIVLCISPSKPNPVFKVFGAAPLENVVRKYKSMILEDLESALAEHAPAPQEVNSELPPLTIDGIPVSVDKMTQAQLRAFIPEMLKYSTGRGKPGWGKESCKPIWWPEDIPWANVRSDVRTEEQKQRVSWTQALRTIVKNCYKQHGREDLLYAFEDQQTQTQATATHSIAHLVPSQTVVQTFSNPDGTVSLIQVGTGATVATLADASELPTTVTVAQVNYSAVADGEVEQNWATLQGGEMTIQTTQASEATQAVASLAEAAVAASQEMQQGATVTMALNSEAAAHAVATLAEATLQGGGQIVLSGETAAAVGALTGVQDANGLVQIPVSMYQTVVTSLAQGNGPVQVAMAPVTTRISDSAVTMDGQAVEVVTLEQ
Chain of Oxysterols receptor LXR-beta (Homo sapiens) (P55055 whole entry, looked up, the tested form may be a part): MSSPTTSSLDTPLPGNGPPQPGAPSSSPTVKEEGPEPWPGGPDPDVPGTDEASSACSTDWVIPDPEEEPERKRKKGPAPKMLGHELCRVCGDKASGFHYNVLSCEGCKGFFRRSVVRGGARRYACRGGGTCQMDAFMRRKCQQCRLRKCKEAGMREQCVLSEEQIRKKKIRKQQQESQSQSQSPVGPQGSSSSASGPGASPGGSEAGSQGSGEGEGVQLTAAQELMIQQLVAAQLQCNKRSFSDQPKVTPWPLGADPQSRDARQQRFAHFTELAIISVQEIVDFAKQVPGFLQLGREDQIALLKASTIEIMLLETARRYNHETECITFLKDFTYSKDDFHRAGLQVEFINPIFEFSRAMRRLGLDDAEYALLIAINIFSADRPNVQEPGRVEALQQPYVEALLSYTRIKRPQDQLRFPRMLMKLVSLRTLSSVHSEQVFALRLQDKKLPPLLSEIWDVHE
Chain of Hepatocyte nuclear factor 4-alpha (Homo sapiens) (P41235 whole entry, looked up, the tested form may be a part): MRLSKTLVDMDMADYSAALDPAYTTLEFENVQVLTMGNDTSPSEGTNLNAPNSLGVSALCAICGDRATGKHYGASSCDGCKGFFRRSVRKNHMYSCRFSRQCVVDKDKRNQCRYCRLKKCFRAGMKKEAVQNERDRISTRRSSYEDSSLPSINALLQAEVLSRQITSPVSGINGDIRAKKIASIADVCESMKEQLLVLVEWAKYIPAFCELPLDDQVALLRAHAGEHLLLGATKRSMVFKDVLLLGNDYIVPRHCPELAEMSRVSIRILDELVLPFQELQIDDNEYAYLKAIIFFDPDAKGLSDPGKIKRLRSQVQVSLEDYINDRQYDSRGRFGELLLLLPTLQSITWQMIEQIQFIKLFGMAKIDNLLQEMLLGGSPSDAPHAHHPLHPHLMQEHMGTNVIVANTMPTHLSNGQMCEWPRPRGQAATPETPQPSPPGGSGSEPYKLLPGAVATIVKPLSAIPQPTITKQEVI
Chain of Glucocorticoid receptor (Homo sapiens) (P04150 whole entry, looked up, the tested form may be a part): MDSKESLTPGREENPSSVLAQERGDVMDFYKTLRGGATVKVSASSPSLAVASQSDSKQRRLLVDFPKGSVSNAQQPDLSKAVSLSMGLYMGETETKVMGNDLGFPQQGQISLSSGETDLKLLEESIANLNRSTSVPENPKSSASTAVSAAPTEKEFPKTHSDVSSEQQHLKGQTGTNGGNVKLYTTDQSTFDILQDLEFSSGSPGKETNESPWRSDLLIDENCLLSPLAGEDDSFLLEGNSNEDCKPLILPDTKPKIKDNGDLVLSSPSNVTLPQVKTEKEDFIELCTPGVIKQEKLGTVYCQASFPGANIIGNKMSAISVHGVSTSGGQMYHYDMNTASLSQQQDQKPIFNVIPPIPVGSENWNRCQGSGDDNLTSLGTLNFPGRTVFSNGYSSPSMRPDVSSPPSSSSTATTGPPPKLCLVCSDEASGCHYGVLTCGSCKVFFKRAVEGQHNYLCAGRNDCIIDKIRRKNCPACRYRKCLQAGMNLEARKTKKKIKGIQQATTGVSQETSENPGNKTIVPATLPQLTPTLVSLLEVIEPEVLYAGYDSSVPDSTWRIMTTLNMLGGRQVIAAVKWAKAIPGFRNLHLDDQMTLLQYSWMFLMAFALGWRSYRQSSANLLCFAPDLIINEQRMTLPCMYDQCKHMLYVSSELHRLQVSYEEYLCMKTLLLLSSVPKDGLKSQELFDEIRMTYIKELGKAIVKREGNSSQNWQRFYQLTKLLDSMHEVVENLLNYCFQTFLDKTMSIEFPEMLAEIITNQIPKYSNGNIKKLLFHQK
Chain of Nuclear receptor subfamily 4 group A member 2 (Homo sapiens) (P43354 whole entry, looked up, the tested form may be a part): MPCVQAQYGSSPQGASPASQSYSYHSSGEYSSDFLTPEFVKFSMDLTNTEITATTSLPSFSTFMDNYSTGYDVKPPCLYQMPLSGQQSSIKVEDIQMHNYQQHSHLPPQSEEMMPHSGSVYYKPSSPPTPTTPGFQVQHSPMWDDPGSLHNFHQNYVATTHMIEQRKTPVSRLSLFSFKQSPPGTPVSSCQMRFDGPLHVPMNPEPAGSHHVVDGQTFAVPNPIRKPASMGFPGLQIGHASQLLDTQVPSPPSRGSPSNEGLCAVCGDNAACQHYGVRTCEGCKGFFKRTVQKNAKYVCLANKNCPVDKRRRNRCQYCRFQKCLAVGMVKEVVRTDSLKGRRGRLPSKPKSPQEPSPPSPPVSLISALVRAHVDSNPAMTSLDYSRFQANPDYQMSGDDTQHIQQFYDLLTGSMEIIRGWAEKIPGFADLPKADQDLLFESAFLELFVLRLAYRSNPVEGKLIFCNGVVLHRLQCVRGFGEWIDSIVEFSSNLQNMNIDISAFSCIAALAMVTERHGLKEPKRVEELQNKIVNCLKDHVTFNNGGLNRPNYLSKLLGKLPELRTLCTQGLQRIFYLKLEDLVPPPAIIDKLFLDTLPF
Chain of Myc proto-oncogene protein (Homo sapiens) (P01106 whole entry, looked up): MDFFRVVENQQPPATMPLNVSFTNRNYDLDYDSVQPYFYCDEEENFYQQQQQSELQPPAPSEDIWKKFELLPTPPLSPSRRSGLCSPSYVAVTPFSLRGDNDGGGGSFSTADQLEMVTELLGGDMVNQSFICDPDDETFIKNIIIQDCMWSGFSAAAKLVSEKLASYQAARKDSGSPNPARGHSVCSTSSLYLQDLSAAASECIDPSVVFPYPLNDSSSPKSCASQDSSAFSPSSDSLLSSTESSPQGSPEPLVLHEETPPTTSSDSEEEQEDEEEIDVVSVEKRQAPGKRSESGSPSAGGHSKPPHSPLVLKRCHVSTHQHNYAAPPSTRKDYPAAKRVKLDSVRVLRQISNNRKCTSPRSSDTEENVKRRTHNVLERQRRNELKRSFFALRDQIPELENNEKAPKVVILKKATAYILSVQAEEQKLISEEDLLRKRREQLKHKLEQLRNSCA

CCCCCCC(C)O (stereo not drawn)
not listed: [13] | [14] | [15] | [16] | [17] | [18]
inactive: all other assays above

CC1=CC(O)CC(C)(C)C1 (stereo not drawn)
not listed: [3] | [4] | [6] | [15] | [16] | [17] | [18]
inactive: all other assays above

NC(N)=S
not listed: [2] | [14] | [15] | [16] | [17] | [18]
inactive: all other assays above

CCCCCCCCCCCCN1CCOCC1
inactive: [1] | [2] | [4] | [6] | [9] | [14] | [12]
active: [10] 33.4 µM | [11] 45.4 µM

O=C(OCc1ccccc1)c1ccccc1O
inactive: [1] | [2] | [3] | [5] | [6] | [7] | [9] | [14]
active: [8] 178 µM | [10] 64.4 µM | [12] 145 µM

CC(=N[Si](C)(C)C)O[Si](C)(C)C
inactive: [1] | [2] | [3] | [5] | [6] | [7] | [8] | [9] | [10] | [12]

c1ccc(OCCOc2ccccc2)cc1
active: [15] 1.24 µM and 1.4 µM
not listed: [2] | [18]
inactive: all other assays above

C[C@H](CCC(=O)O)[C@H]1CC[C@H]2[C@@H]3CC[C@@H]4C[C@H](O)CC[C@]4(C)[C@H]3CC[C@]12C
inactive: [1] | [13] | [4] | [5] | [6] | [7] | [11]
active: [18] 27.7 µM | [8] 100 µM | [9] 156 µM | [10] 45.4 µM | [12] 100 µM

CCCCCCCCCCCCCCCCCC(=O)OCCCCCCCCCCCCCC(C)C
not listed: [5] | [7] | [11] | [15] | [16] | [17] | [18]
inactive: all other assays above

CCOC(=O)CC(C)C
inactive: [1] | [2] | [3] | [4] | [6] | [7] | [8] | [9] | [10] | [11]

CC/C=C\CCOC(=O)C(C)C
inactive: [1] | [2] | [3] | [6] | [8] | [9] | [14] | [10] | [11] | [12]

Cc1ccc(C(C)(C)O)cc1
not listed: [2] | [3] | [5] | [15] | [16] | [17] | [18]
inactive: all other assays above

CC(C)(C)c1cccc(O)c1
active: [16] 0.016 µM
not listed: [3] | [5] | [6] | [13]
inactive: all other assays above

NC(N)=NC(N)=NCCc1ccccc1
active: [10] 6.3 µM
not listed: [4] | [5] | [15] | [16] | [17] | [18]
inactive: all other assays above

CCCCCCCCOC(=O)c1ccc(O)cc1
not listed: [2] | [12] | [13] | [15] | [16] | [17]
inactive: all other assays above

CC1COC(=O)O1 (stereo not drawn)
inactive: [1] | [2] | [4] | [5] | [6] | [8] | [9] | [10] | [11] | [12]

CC(C)(O)C(=O)c1ccc(OCCO)cc1
inactive: [1] | [2] | [3] | [4] | [6] | [7] | [9] | [14] | [10] | [12]

S=c1[nH][nH]c(=S)s1
inactive: [1] | [13] | [18] | [8] | [9] | [14] | [10] | [11] | [12]

CC(CCO)CC(C)(C)C (stereo not drawn)
not listed: [2] | [8] | [15] | [16] | [17]
inactive: all other assays above

N=C1N=C(N)c2ccccc21
not listed: [2] | [14] | [15] | [16] | [17]
inactive: all other assays above
